From PubChem BioAssay (NCI)
The panel holds about 79,000 compounds, 15% with a hit somewhere; the sample as a whole holds those more often. Values without a mark were called inactive. Activity calls are given as the source filed them. No stated cut-off is given here; in the data, active means growth inhibition above about 70%; inactive means the rest.

Experiment: NCI Yeast Anticancer Drug Screen. Data for the rad14 strain (AID 159);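 further: 0% = growth of vehicle-treated control cultures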
Conditions: S. cerevisiae rad14 strain growth inhibition, active compounds read high
Experimental: Growth inhibition of yeast strains with defined genetic alterations is measured as a screen for potential anti-cancer activity. Selected strains with alterations in DNA damage repair or cell cycle control were exposed to compounds and growth inhibition was measured relative to vehicle treated controls. The strain used in this assay is rad14

SMILES | growth inhibition (at 1.2 µM) [%] | growth inhibition (at 3.7 µM) [%] | growth inhibition (at 11.0 µM) | growth inhibition (at 33.0 µM) | growth inhibition (at 100.0 µM)
CCCC(=O)OC(OC(=O)CCC)c1ccc([N+](=O)[O-])o1 | -6 | -4 | 1% | 7% | 26%
COc1ccc(C(=O)NCCN(C)C)c2nc3ccccc3cc12 | 7 | 3 | -9% | 10% | 57%
COc1ccc(CCN2C(=O)C=CC2=O)cc1OC | -10 | 3 | 63% | 99% (active) | 99% (active)
Cc1ccc(Cl)c2c(=O)c3ccccc3[nH]c12 | 0 | 3 | 4% | 5% | 19%
COc1ccc2cc(CN3CCC(C4CCN(Cc5ccc6cc(OC)ccc6c5)CC4)CC3)ccc2c1 | -19 | -13 | -22% | 9% | 97% (active)
O=S(=O)(O)CC[S][Sn]([S]CCS(=O)(=O)O)([c]1ccccc1)[c]1ccccc1 | -6 | 35 | 91% (active) | 97% (active) | 97% (active)
CC1=NN(C(=O)CC(=O)N(C(=O)c2ccccc2)c2ccc(Cl)cc2)C(=O)C1N=Nc1ccc([N+](=O)[O-])cc1 (stereo not given) | -1 | 7 | 23% | 44% | 53%
CC(C)(C(=O)NN)c1ccccc1 | -1 | -4 | 3% | 21% | 58%
